These results are taken from PubChem BioAssay (NCATS).

A short description of assay [1]: qHTS assay for measurement of the activity of small molecule inhibitors on Zika virus induced Caspase-3 activity in human iPSC derived neural progenitor cells (hNPCs) (AID 1224857). Note: nearly all actives have a fitted effect of over 65% in size. As to conditions: hNPCs ZIKV-induced caspase-3/7, Caspase-Glo luminescence, 6 h; series mostly up to 45.7 µM. In a few lines: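 Caspase-3/7 induction by a 6-hour ZIKV infection was quantified with a luminescent Caspase-Glo 3/7 reagent incubated 30 minutes at room temperature. Compounds were preincubated with hNPCs for 1 hour; inhibition was calculated against uninfected and infected control wells.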
In general terms: In qHTS, concentration-response curves come from the screen itself.

A short description of assay [2]: qHTS assay for measurement of the activity of small molecule inhibitors on Zika virus induced Caspase-3 activity in human astrocytoma cells (AID 1224859). As to conditions: SNB-19 ZIKV-induced caspase-3/7, luminescence, 6 h; series mostly up to 45.7 µM. In a few lines: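 In SNB-19 cells plated at 250 cells/well and grown 16-20 h, compounds were applied 1 h before ZIKV (2 FFU/cell). Six hours later caspase-3/7 luminescence was recorded.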

Assay [3] concerns the target Atrial natriuretic peptide receptor 1 (Homo sapiens) (UniProt P16066). Kind of assay: Natriuretic polypeptide receptor (hNpr1) antagonism - Pilot screen (AID 1347049; calls by dose curve;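 note: agonist-evoked cGMP luminescence read 20 min after hNppA addition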). As to conditions: hNpr1 cells, antagonist mode cGMP read-out; series mostly up to 57.5 µM. The method in brief: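 Readout is cGMP-driven firefly luciferase luminescence in HEK293 cells carrying hNpr1 and a PDE5-domain GloSensor, read before and 20 min after 0.1 nM hNppA stimulation. Cells had 2% substrate reagent for 2 h and test compound for 30 min.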

Assay [4] deals with Atrial natriuretic peptide receptor 2 (Homo sapiens) (UniProt P20594). Briefly: Natriuretic polypeptide receptor (hNpr2) antagonism - Pilot subtype selectivity assay (AID 1347050; calls by dose curve; note: potency is the fitted concentration of half-maximal effect). As to conditions: NPR2-expressing cells, cGMP antagonist-mode read-out; series mostly up to 38.3 µM. In a few lines: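 Pilot selectivity screen against hNpr2: HEK293 cGMP-sensor cells are treated with LOPAC1280 compounds, then with hNppC peptide at 1 nM final. The cGMP-driven luminescence change over 20 min at room temperature is the read-out.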

A short description of assay [5]: NS1 protein of Zika virus - qHTS assay to identify small molecule inhibitors in human HEK 293 cells (AID 1347053). Note: nearly all actives have a fitted effect of over 55% in size. Note: potency is the fitted concentration of half-maximal effect. As to conditions: HEK293 ZIKV MR766 infection, NS1 TR-FRET, 24 h; series mostly up to 46.1 µM. The method in brief: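 HEK 293 cells, seeded 20 h at 37 C, were pretreated with compound 1 h, then infected with ZIKV MR766 (MOI = 0.5) for 24 h. NS1 was read by TR-FRET with two anti-NS1 antibodies, normalized to uninfected and infected wells.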

Assay [6] has as its target Parathyroid hormone/parathyroid hormone-related peptide receptor (Homo sapiens) (UniProt Q03431). Kind of assay: qHTS for PTHR1 Agonists: Optimization Screen against the NCGC LOPAC library (AID 1347079).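 Note: GloSensor cAMP luminescence in HEK-293 GP2 cells expressing human PTHR1 with IBMX.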 As to conditions: HEK293 GP2 PTHR1 GloSensor cAMP luminescence, 1 h; series mostly up to 57.1 µM. In a few lines:
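Compounds were tested across a qHTS titration. PTHR1-expressing GP2 cells report cAMP rises via GloSensor luminescence after 1 hr compound exposure at 37C with IBMX present.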

Assay [7] addresses T1, Tyrosine-protein phosphatase non-receptor type substrate 1 (Homo sapiens) + Leukocyte surface antigen CD47 (Homo sapiens) (UniProt P78324+Q08722). Briefly: CD47-SIRPalpha protein protein interaction - LANCE assay qHTS validation (AID 1347057; active = well fitted curve in the direction sought with a large enough effect in the signal ratio, with a control signal flat, not every such curve was filed as active; the % refers to the signal ratio). As to conditions: Recombinant CD47-His / biotin-SIRPalpha, TR-FRET ratio; series mostly up to 38.3 µM. The method in brief:
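First, His-tagged CD47 and Eu-labelled anti-His antibody met the compound for 30 min; next, site-specifically biotinylated SIRPalpha was added for 30 min; finally streptavidin-APC was added before reading the TR-FRET ratio.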
For orientation: TR-FRET usually uses a lanthanide donor and a delayed reading to cut background.

Assay [8] deals with T1, Tyrosine-protein phosphatase non-receptor type substrate 1 (Homo sapiens) + Leukocyte surface antigen CD47 (Homo sapiens). Kind of assay: CD47-SIRPalpha protein protein interaction - HTRF assay qHTS validation (AID 1347058; active = well fitted curve in the direction sought with a large enough effect in the signal ratio, not every such curve was filed as active; the % refers to the signal ratio;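 note: recombinant soluble extracellular CD47 with His tag and biotinylated SIRPalpha domains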). As to conditions: TR-FRET HTRF CD47-His / biotin-SIRPalpha binding, ratio 665/615; series mostly up to 38.3 µM. In a few lines:
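TR-FRET read (Ch1/Ch2 ratio) of soluble extracellular CD47 and Avi-biotinylated SIRPalpha domains in PBS pH 7.4 with 0.05% IGEPAL; 7-point compound titration. Sequential 30 min room-temperature steps; non-biotinylated SIRPalpha as control inhibitor.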

For assay [9] the target is unchanged. Kind of assay: CD47-SIRPalpha protein protein interaction - Alpha assay qHTS validation (AID 1347059).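 Note: bead proximity luminescence from CD47 binding SIRPalpha after compound preincubation with SIRPalpha.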 Note: potency is the fitted concentration of half-maximal effect. As to conditions: AlphaScreen CD47-His/biotin-SIRPalpha binding, LOPAC; series mostly up to 38.3 µM. The method in brief: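 Binding is measured by AlphaScreen proximity: Ni-NTA acceptor beads capture His-CD47, streptavidin donor beads capture biotin-SIRPalpha. Each of three additions (SIRPalpha with compound, CD47, beads) incubates 30 min at room temperature protected from light.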

Results filed as inconclusive are left out. The source made the active and inactive calls. Unless noted, calls come from the whole dose curve; as a rule, active = well fitted curve in the direction sought with a large enough effect; inconclusive = small, poorly fitted or top-dose-only effect, or another doubt; inactive = no such curve, though single readings can be large; an effect the other way counts as inactive or inconclusive.

Chain of Parathyroid hormone/parathyroid hormone-related peptide receptor (Homo sapiens) (Q03431 whole entry, looked up): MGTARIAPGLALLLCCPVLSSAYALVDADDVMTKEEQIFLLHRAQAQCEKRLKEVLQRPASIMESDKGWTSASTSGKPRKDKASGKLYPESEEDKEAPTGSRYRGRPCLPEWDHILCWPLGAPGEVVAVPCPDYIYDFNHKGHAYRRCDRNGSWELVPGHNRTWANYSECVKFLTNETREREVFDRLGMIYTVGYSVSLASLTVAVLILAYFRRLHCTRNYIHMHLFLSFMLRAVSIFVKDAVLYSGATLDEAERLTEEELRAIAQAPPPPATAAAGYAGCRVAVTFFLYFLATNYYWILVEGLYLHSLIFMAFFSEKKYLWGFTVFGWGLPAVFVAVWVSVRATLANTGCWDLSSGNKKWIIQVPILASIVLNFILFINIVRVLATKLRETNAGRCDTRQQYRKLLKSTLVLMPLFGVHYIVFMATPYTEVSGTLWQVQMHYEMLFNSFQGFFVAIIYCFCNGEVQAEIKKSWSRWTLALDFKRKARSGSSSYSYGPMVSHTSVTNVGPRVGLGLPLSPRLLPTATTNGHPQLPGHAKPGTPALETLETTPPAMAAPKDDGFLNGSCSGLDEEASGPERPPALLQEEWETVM
Chain of Atrial natriuretic peptide receptor 2 (Homo sapiens) (P20594 whole entry, looked up): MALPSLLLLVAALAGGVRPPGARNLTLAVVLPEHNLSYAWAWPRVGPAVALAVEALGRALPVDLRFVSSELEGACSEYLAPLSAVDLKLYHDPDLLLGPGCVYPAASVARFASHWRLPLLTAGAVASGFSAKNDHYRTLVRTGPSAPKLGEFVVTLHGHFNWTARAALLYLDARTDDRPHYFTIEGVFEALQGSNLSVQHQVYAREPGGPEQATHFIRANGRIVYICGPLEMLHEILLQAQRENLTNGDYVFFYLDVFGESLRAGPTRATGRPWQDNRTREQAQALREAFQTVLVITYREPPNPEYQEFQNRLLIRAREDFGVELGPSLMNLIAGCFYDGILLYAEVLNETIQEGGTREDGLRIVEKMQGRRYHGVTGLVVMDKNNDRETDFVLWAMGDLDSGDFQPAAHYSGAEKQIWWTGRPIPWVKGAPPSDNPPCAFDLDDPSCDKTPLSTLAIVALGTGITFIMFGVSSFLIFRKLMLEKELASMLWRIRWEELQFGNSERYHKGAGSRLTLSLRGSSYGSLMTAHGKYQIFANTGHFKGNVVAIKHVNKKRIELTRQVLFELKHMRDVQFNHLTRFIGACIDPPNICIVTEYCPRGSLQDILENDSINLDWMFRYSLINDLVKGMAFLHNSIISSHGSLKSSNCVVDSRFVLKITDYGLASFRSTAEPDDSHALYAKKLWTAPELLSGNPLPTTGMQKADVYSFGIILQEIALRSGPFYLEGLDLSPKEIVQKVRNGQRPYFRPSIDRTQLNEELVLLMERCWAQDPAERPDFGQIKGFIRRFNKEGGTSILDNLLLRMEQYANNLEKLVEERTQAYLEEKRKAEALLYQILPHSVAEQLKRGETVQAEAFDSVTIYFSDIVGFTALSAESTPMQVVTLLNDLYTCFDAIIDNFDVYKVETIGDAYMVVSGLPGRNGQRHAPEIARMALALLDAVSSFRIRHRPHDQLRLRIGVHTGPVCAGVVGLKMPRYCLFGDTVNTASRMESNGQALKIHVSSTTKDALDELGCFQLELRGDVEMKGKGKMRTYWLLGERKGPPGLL
Chain of Atrial natriuretic peptide receptor 1 (Homo sapiens) (P16066 whole entry, looked up): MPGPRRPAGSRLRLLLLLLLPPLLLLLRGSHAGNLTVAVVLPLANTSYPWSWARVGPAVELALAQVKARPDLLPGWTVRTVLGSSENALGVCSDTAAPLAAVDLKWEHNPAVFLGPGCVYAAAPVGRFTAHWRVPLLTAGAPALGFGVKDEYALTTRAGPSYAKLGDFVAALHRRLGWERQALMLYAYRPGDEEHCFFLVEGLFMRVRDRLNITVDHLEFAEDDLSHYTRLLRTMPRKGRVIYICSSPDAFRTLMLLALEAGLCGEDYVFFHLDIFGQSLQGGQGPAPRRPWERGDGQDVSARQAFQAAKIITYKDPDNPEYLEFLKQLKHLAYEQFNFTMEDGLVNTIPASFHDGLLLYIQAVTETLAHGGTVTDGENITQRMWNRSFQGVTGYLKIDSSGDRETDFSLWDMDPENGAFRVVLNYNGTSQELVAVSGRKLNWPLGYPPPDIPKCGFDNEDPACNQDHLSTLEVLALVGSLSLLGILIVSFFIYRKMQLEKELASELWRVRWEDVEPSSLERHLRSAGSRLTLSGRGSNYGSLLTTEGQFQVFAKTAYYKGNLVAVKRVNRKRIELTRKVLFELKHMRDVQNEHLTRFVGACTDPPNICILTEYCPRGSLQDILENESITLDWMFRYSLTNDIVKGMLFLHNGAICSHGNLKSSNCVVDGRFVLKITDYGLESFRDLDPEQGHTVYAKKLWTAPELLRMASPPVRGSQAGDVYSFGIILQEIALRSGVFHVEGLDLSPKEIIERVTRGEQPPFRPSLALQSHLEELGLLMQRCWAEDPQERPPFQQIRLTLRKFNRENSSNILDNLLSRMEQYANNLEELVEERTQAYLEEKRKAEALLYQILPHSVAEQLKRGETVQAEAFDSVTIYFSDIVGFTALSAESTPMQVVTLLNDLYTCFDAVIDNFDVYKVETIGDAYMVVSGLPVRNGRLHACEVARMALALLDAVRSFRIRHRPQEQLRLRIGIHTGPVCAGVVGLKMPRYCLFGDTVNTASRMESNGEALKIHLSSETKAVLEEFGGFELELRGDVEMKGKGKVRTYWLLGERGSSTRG
T1 sequence (P78324 whole entry, looked up): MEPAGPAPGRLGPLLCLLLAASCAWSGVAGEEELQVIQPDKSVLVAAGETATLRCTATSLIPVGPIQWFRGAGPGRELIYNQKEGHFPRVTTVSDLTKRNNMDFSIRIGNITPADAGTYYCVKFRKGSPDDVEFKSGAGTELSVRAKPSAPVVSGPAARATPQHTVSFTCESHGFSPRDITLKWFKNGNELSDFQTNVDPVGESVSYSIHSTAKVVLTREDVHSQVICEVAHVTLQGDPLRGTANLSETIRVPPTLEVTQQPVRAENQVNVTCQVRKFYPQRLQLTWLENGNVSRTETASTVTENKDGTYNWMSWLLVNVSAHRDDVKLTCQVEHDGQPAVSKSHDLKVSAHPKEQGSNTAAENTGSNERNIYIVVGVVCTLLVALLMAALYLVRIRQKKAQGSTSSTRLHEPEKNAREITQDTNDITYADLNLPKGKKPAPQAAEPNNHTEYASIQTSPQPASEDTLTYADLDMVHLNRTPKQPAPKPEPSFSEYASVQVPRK
T1 sequence (Q08722 whole entry, looked up): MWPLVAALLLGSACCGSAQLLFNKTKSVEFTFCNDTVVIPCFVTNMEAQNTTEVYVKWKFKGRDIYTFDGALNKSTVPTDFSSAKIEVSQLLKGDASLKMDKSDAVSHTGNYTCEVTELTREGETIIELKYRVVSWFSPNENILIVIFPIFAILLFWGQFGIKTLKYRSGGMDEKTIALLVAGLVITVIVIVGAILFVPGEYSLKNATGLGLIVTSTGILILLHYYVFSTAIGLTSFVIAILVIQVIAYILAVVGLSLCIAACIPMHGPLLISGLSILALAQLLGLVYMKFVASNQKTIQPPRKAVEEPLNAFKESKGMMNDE

Consider `CN1C2CC(OC(=O)[C@H](CO)c3ccccc3)CC1C1OC12` (some centres undefined), for which the Potency entry in [1], in [2], in assay [3], in assay [4], in [5] and in assay [6] was “inactive” throughout.
Regarding `NC(=O)C(=O)O`, the Potency result in assay [1], in assay [2], in [3], in assay [4], in assay [5] and in assay [7] was “inactive” in each case. For the same molecule, the Potency entry in assay [9] and in assay [6] was “inactive” in each case. For the same molecule, the result in assay [8] was inactive.
Regarding `COc1cccc(OC)c1OCCNCC1COc2ccccc2O1` (centres undefined), the Potency entry in assay [1], in assay [2], in [3], in assay [4], in assay [5] and in [7] was “inactive” throughout. Further, the Potency result in assay [9] was “inactive”.
As for `C[C@@H](CN1CCC(Cc2ccccc2)CC1)[C@@H](O)c1ccc(O)cc1`, the Potency result in assay [1], in [2], in [3], in assay [4], in [5] and in [7] was “inactive” throughout. In addition, the Potency result in assay [9] and in assay [6] was “inactive” throughout. Besides, the result in [8] was inactive.
Consider `Cn1ncc(S(=O)(=O)Cc2ccccc2)c(Br)c1=O`, for which the Potency result in assay [1], in assay [2], in assay [3], in assay [5], in [7] and in assay [9] was “inactive” in each case. Further, the Potency result in [6] was “inactive”. The Potency in [4] was 11.7 µM (active).
Turning to `Oc1cc2c(cc1O)CN(C(=S)NCCc1ccc(Cl)cc1)CCC2`, the Potency entry in [1], in assay [2], in [3], in [4], in [5] and in assay [7] was “inactive” in each case. In addition, the Potency result in assay [9] and in assay [6] was “inactive” each time. Besides, the result in assay [8] was inactive.
With `OC[C@H]1O[C@@H](n2cnc3c(NC4CCCCC4)ncnc32)[C@H](O)[C@@H]1O`, the Potency entry in assay [1], in assay [2], in assay [3], in [4], in assay [7] and in [9] was “inactive” in each case. Moreover, the Potency entry in [6] was “inactive”. Also, the result in assay [8] was inactive.
Take `CC1CN(S(=O)(=O)c2cccc3cnccc23)CCN1` (centres undefined): the Potency result in assay [1], in assay [2], in [3], in [4], in assay [5] and in assay [7] was “inactive” each time. The Potency result in assay [9] and in assay [6] was “inactive” throughout. Moreover, in [8], the outcome was inactive.
`COc1cccc(C(=O)NCCN2CCN(c3ccc(Cl)cc3)CC2)c1`: the Potency result in assay [1], in [2], in assay [3], in assay [4], in assay [5] and in assay [7] was “inactive” throughout. Besides, the Potency entry in assay [9] and in assay [6] was “inactive” each time. The outcome in [8] was inactive.
In the case of `CCCCCCCCCCCCCCCC(=O)OC(CC(=O)O)C[N+](C)(C)C` (centres undefined), the Potency entry in assay [1], in [2], in [3], in assay [4], in assay [5] and in [7] was “inactive” in each case. Further, in [6], the Potency result was “inactive”. Further, the outcome in assay [8] was inactive.
Consider `CC(=O)N[C@H](C(=O)O)C(C)(C)SN=O`, for which the Potency result in assay [1], in assay [2], in [3], in [4], in assay [7] and in assay [9] was “inactive” throughout. Also, in [6], the Potency entry was “inactive”. The result in assay [8] was inactive.
As to `NC(N)=NC(=O)c1nc(Cl)c(N2CCCCCC2)nc1N`, the Potency result in assay [1], in [2], in assay [3], in assay [4], in [5] and in assay [7] was “inactive” each time. Further, the Potency result in [9] and in assay [6] was “inactive” in each case.
With `OCC1O[C@H](O)C(Cl)C(O)C1O` (some centres undefined), the Potency entry in [1], in [2], in [3], in assay [4], in assay [5] and in assay [7] was “inactive” throughout. Besides, the Potency result in assay [9] and in [6] was “inactive” in each case.
As to `O=C(O)c1cc(=O)c2ccccc2[nH]1`, the Potency result in [1], in [2], in [3], in [4], in assay [5] and in [7] was “inactive” throughout. Besides, the Potency entry in [9] and in assay [6] was “inactive” throughout. In assay [8], the result was inactive.
With `NCCCCCCCCCCN`, the Potency entry in assay [1], in assay [2], in assay [3], in [4], in assay [7] and in [9] was “inactive” in each case. Also, in assay [8], the outcome was inactive.
On to `CC1(C)CCC=[N+]1[O-]`, for which the Potency result in assay [1], in assay [2], in assay [3], in assay [4], in assay [5] and in [7] was “inactive” each time. In addition, the Potency result in [9] and in assay [6] was “inactive” in each case. The outcome in [8] was inactive.
On to `N[C@@H](CC(=O)O)C(=O)O`, for which the Potency result in assay [1], in assay [2], in assay [3], in assay [4], in assay [5] and in assay [6] was “inactive” throughout.
As for `CN1CCc2ccccc2Cc2[nH]c3ccccc3c2CC1`, the Potency result in assay [1], in assay [2], in assay [3], in assay [4], in [5] and in [7] was “inactive” throughout. Also, the Potency result in [9] and in assay [6] was “inactive” each time.
For the molecule `c1cnc2c(c1)ccc1cccnc12`, the Potency result in [1], in assay [2], in assay [3], in assay [4], in assay [7] and in [6] was “inactive” each time. The Potency was 7.08 µM (active) in [5] and 0.185 µM (active) in assay [9]. Further, the result in assay [8] was inactive.
